Compound in the test: C#CCNC(=O)CCSSCCC(=O)NCCc1ccc(C=O)c(C=O)c1
The test can be described thus: lysine labeling ratio R10:1 (500 µM / 50 µM probe), SILAC-ABPP in living cells; higher = lower intrinsic lysine reactivity toward the probe, active = 2 or less. The conditions noted are these: HeLa; probe concentrations 500 vs 50 µM. A digest of the protocol:
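In PBS at room temperature, living HeLa cells grown with SILAC light or heavy labels were treated with 50 µM or 500 µM of an alkyne-tagged, disulfide-linked lysine probe, with label swaps in both directions. Analysis was by LC-MS/MS on a TIMS-TOF Pro after click to biotin-azide, neutravidin capture and DTT release. For each lysine, R is the median across forward and reverse replicates of the filtered median high-probe/low-probe MS1 peptide ratio, capped at 20.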
Chain of UniProt O43707 (O43707 whole entry): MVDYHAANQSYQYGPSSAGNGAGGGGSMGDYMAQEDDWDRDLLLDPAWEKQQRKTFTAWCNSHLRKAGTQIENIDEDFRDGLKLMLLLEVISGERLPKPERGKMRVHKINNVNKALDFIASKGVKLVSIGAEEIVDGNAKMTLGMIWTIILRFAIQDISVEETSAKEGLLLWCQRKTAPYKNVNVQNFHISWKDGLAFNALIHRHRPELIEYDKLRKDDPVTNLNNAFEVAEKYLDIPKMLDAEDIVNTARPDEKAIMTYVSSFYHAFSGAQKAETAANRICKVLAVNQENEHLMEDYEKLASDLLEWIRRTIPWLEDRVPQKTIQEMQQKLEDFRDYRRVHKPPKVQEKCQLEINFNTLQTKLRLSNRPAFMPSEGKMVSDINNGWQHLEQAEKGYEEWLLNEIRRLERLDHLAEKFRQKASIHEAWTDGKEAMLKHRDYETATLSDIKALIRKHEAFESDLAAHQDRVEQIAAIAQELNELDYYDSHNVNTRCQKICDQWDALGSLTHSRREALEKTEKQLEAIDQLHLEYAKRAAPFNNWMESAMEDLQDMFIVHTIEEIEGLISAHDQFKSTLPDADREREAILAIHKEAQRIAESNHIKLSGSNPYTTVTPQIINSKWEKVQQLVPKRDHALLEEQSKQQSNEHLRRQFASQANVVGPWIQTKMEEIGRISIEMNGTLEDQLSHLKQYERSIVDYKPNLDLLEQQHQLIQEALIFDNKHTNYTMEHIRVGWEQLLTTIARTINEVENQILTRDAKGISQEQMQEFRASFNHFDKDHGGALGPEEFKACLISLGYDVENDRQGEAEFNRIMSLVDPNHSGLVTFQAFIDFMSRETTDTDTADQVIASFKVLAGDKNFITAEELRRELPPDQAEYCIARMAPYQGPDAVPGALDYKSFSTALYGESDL
Chain of UniProt P05067 (P05067 whole entry): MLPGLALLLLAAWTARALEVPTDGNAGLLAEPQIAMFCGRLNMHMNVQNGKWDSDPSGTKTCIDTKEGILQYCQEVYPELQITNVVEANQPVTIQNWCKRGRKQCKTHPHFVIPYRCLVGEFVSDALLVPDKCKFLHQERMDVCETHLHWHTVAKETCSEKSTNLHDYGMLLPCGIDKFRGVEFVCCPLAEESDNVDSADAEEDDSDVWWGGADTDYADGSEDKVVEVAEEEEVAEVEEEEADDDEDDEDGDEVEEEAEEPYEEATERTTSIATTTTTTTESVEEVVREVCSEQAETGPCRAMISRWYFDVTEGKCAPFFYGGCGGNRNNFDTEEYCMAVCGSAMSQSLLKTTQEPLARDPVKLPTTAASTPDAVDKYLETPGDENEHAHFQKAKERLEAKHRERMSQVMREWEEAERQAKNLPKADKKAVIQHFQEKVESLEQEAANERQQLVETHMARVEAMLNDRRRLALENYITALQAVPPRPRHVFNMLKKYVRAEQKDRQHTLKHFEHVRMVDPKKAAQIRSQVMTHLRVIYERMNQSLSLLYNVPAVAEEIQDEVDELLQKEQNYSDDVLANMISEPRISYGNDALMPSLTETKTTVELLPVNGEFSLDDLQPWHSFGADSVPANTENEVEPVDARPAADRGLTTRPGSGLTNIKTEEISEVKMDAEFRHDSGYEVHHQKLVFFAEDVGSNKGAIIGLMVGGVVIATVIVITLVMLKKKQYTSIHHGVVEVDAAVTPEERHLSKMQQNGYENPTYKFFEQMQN
Chain of UniProt P13010 (P13010 whole entry): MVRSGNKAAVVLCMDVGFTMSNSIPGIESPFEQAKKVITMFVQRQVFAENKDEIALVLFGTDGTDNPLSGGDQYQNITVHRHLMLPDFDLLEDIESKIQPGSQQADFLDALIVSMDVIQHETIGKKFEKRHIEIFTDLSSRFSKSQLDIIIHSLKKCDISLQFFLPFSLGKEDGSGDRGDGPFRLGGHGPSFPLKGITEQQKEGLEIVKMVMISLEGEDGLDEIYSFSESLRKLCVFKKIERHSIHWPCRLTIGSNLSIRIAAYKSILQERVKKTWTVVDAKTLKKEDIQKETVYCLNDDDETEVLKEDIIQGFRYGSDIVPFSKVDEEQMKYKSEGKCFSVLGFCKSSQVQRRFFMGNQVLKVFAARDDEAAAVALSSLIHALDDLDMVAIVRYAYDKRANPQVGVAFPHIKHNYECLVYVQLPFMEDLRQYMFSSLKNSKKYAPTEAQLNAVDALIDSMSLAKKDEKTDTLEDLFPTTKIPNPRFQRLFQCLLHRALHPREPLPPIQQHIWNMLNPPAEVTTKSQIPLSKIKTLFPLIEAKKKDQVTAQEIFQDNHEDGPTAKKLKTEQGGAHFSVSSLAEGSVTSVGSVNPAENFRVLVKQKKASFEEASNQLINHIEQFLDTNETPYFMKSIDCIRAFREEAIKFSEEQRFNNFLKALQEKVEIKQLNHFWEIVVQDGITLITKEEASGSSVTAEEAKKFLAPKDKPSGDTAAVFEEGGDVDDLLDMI
Chain of UniProt O95084 (O95084 whole entry): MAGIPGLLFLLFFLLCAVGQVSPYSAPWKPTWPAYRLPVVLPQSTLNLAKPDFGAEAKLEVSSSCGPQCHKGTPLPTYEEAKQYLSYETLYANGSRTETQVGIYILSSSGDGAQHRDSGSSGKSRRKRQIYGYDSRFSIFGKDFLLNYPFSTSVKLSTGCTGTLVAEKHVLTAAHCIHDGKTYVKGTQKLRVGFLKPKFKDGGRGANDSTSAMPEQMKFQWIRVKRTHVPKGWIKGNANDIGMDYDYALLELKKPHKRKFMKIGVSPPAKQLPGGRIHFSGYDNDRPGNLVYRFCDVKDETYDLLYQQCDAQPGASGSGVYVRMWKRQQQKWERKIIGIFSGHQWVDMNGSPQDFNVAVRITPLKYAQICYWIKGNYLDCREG
Chain of UniProt Q13332 (Q13332 whole entry): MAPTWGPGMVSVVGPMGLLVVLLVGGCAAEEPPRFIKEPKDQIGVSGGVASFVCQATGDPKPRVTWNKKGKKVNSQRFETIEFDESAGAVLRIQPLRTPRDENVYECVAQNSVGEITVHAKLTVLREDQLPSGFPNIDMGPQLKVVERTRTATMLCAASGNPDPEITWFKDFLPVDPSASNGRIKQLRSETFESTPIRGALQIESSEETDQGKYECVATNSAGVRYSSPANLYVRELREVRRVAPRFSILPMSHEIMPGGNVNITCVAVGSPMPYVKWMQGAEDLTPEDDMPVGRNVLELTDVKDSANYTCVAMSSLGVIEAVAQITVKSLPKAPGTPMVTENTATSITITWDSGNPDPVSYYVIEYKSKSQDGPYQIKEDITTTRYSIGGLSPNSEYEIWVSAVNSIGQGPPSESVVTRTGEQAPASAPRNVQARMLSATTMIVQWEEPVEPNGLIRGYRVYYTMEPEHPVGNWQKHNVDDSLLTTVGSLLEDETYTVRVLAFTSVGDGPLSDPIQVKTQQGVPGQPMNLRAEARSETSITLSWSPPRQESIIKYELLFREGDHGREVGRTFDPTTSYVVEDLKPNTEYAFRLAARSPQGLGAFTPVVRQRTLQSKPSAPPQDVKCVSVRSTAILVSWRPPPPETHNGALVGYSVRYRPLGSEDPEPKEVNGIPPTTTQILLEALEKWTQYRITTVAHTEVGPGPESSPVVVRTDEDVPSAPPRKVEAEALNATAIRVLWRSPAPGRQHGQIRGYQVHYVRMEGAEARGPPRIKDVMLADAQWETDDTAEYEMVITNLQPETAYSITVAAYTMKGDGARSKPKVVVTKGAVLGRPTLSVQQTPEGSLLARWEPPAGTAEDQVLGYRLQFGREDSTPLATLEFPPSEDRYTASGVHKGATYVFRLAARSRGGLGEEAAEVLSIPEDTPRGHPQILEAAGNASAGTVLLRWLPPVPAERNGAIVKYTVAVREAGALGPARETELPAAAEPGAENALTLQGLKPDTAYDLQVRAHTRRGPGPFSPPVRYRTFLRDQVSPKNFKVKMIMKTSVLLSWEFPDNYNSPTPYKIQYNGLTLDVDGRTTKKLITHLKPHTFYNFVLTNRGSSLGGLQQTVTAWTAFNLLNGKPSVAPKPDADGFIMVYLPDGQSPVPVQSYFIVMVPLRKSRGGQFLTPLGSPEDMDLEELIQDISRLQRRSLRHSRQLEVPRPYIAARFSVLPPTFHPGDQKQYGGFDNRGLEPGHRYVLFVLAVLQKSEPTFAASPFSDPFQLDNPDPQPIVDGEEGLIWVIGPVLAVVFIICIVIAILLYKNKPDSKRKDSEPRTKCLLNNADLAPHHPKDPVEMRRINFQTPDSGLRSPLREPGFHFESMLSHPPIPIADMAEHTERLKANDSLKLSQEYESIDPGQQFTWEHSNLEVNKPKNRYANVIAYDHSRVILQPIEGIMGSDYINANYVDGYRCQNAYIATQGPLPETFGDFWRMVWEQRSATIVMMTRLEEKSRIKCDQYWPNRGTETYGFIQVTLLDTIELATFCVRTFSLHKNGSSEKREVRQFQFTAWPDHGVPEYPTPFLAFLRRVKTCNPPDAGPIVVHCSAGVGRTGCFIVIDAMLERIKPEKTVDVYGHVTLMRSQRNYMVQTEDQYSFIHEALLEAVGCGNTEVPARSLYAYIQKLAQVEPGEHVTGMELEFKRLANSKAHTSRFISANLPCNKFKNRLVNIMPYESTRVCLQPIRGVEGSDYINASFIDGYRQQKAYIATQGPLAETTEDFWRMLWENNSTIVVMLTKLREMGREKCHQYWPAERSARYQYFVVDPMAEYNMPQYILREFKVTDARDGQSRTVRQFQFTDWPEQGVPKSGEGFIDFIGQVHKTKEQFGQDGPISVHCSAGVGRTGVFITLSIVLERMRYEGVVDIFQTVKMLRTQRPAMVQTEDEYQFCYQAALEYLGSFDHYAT
Chain of UniProt O95292 (O95292 whole entry): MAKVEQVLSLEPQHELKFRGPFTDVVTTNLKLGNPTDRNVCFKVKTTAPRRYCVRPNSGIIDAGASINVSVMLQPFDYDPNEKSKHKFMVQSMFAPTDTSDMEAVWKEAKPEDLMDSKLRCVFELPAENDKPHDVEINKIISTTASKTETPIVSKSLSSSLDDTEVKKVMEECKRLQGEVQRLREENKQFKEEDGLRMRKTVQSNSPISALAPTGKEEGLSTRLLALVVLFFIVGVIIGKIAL
As to UniProt O95084 (lysine site: K331), the “lysine labeling ratio R10:1” value was 4.02 (inactive).
In the case of “HNRNPU (lysine site: K614) (UniProt Q00839)” it was 2.36 (inactive); in that of “TFRC (lysine site: K177) (UniProt P02786)”, 2.39 (inactive).
“NRP1 (lysine site: K231) (UniProt O14786)”: the “lysine labeling ratio R10:1” value was 5.85 (inactive).
In the case of “NUMA1 (lysine site: K1024) (UniProt Q14980)” it was 1.17 (active); in that of UniProt P55072 (lysine site: K236), 2.76 (inactive).
In the case of “SLC4A2 (lysine site: K975) (UniProt P04920)”, the “lysine labeling ratio R10:1” value was 2.29 (inactive).
The value for “LPL (lysine site: K265) (UniProt P06858)” was 1.86 (active); that for “SDC2 (lysine site: K134) (UniProt P34741)” was 3.52 (inactive); that for “DYNC1H1 (lysine site: K4171) (UniProt Q14204)” was 2.12 (inactive).
In the case of “APP (lysine site: K521) (UniProt P05067)” it was 5.65 (inactive); in that of “YWHAQ (lysine site: K80) (UniProt P27348)”, 3.11 (inactive); in that of “HSPA8 (lysine site: K251) (UniProt P11142)”, 1.57 (active).
The value for “CCT4 (lysine site: K42) (UniProt P50991)” was 4.65 (inactive); that for “FBLN1 (lysine site: K59) (UniProt P23142)” was 1.25 (active); that for UniProt Q16629 (lysine site: K70) was 1.67 (active).
With “DSG2 (lysine site: K251) (UniProt Q14126)”, the “lysine labeling ratio R10:1” value was 8.19 (inactive).
On to “PPP2CA (lysine site: K41) (UniProt P67775)”, for which the “lysine labeling ratio R10:1” value is 1.68 (active).
Consider “ACTN1 (lysine site: K741) (UniProt P12814)”, for which the “lysine labeling ratio R10:1” value was 1.15 (active).
As to UniProt Q9UHN6 (lysine site: K278), the “lysine labeling ratio R10:1” value is 3.15 (inactive).
For the target “VAPB (lysine site: K174) (UniProt O95292)”, the “lysine labeling ratio R10:1” value is 1.61 (active).
The value for “RPL28 (lysine site: K72) (UniProt P46779)” was 2.12 (inactive); that for “GAPDH (lysine site: K5) (UniProt P04406)” was 1.43 (active).
As for UniProt Q16352 (lysine site: K290), the “lysine labeling ratio R10:1” value is 1.71 (active).
For “SLC25A1 (lysine site: K160) (UniProt P53007)”, the “lysine labeling ratio R10:1” value was 2.79 (inactive).
The value for “CCT7 (lysine site: K320) (UniProt Q99832)” was 2.53 (inactive); that for UniProt Q9BTX1 (lysine site: K628) was 5.32 (inactive).
On to “XRCC5 (lysine site: K265) (UniProt P13010)”, for which the “lysine labeling ratio R10:1” value is 3.42 (inactive).
Turning to “TFPI (lysine site: K64) (UniProt P10646)”, the “lysine labeling ratio R10:1” value is 1.41 (active).
In the case of “ENO1 (lysine site: K422) (UniProt P06733)” it was 2.65 (inactive); in that of “SERBP1 (lysine site: K122) (UniProt Q8NC51)”, 11.8 (inactive).
The value for “SPTAN1 (lysine site: K1543) (UniProt Q13813)” was 1.58 (active); that for “LAMC1 (lysine site: K1093) (UniProt P11047)” was 2.13 (inactive); that for “PTPRS (lysine site: K897) (UniProt Q13332)” was 2.19 (inactive).
The value for “ASPH (lysine site: K588) (UniProt Q12797)” was 1.1 (active).
With “KRT18 (lysine site: K407) (UniProt P05783)”, the “lysine labeling ratio R10:1” value was 8.64 (inactive).
The value for “ACTN4 (lysine site: K66) (UniProt O43707)” was 4.43 (inactive); that for “TLN1 (lysine site: K687) (UniProt Q9Y490)” was 3.61 (inactive); that for “EHD2 (lysine site: K491) (UniProt Q9NZN4)” was 1.25 (active).
In the case of “PPIA (lysine site: K155) (UniProt P62937)” it was 2.47 (inactive).
